Assay results from PubChem BioAssay (NCI).
Compounds without any hit were thinned out: in the full panel of roughly 79,000, 15% have a hit. Values without a mark were called inactive. Calls of active or inactive are those of the source. Cut-off read from the data, not from the text of the source: active = growth inhibition above about 70%; inactive = the rest.

Key:
[1] = NCI Yeast Anticancer Drug Screen. Data for the rad50 strain (AID 155);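 note: 0% = growth of vehicle-only cultures of the same strain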; conditions: S. cerevisiae rad50 strain growth inhibition; at 50.0 µM; hits give high values
Summary of the method: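 Cells are treated with compound, grown, and their growth is then scored against vehicle-only cultures of the same repair-deficient yeast strain.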

[2] = NCI Yeast Anticancer Drug Screen. Data for the mec2-1 strain (AID 157); conditions: S. cerevisiae mec2-1 strain, at 50.0 µM, hits give high values
Summary of the method: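 Mutant yeast (mec2-1) grown with compound; growth inhibition relative to vehicle control reported.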

[3] = NCI Yeast Anticancer Drug Screen. Data for the sgs1 mgt1 strain (AID 161);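 note: 0% = growth of cultures given vehicle only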; conditions: S. cerevisiae sgs1 mgt1 strain, at 50.0 µM, hits give high values
Summary of the method: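 Growth of a repair-deficient yeast mutant was monitored after compound treatment and expressed as inhibition relative to vehicle-treated cultures.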

[4] = NCI Yeast Anticancer Drug Screen. Data for the cln2 rad14 strain (AID 165);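 note: 0% = growth equal to vehicle treated cultures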; conditions: S. cerevisiae cln2 rad14 strain, at 50.0 µM, hits give high values
Summary of the method: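 Readout is yeast growth inhibition versus vehicle-treated controls, using a strain with cln2 and rad14 alterations exposed to compound.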

[5] = NCI Yeast Anticancer Drug Screen. Data for the bub3 strain (AID 167); conditions: S. cerevisiae bub3 mutant strain, at 50.0 µM, hits give high values
Summary of the method: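 Part of a panel of yeast mutants defective in DNA damage repair or cell cycle regulation. Each strain is grown with compound, and inhibition is calculated relative to solvent-treated cultures.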

[6] = NCI Yeast Anticancer Drug Screen. Data for the mlh1 rad18 strain (AID 175); conditions: S. cerevisiae mlh1 rad18 strain growth inhibition; at 50.0 µM; hits give high values
Summary of the method: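 Genetically defined yeast (DNA repair-deficient) exposed to compounds; growth inhibition determined relative to vehicle.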

Structure (SMILES)	growth inhibition [1]	growth inhibition [2]	growth inhibition [3] [%]	growth inhibition [4]	growth inhibition [5]	growth inhibition [6]
CCOC(=O)C(OCC1CC=CCC1)Sc1ccccc1 (configuration not stated)	10.6%	-24.6%	-4.95	-19.3%	-9.7%	-13.9%
C[C@]12CC[C@@H]3c4cc(OCC(F)(F)F)c(O)cc4/C(=N/O)C[C@H]3[C@@H]1CC[C@@H]2O	-0.75%	-4.55%	4.65	17.6%	12.8%	13.2%
O=C(CC(=O)N1CCOCC1)N1CCOCC1	4.5%	-14.8%	26.9	7.9%	19.4%	7.45%
COC(=O)c1ccc(Cl)nc1	0.85%	-8.6%	-9.7	-6.75%	-11.1%	-10.3%
CC(C)SCC(N)C(=O)O (configuration not stated)	-17.8%	-10.7%	-2.65	-15%	-11.8%	-15.8%
CS(=O)(=O)CC1=NC(=N)N=C1CS(C)(=O)=O	6.05%	-14.9%	-8.95	-4.85%	-29.8%	2.1%
C/C1=C/C(C)CC(C)OC(=O)C(C)NC(=O)C(Cc2ccc(O)c(I)c2)N(C)C(=O)C(C)NC(=O)C(C)C1 (configuration not stated)	92.8% (active)	93.7% (active)	52.4	90.7% (active)	92.8% (active)	91.2% (active)
O=S(=O)(O)C1=CC(=N/Cl)/C=CC/1=N\Cl	-25.8%	-23.8%	-14.6	-4.15%	-42%	-25.2%
Cc1cccc(C)c1NC(=S)NC(=O)c1cccc(Cl)c1	-13.6%	-23%	-2.9	-10.5%	-20.4%	-16.6%
C/C(=N\NC(=S)Nc1ccc(C(=O)O)cc1)c1nccc2ccccc12	3.2%	1.1%	4.2	28.9%	9.75%	7.25%
CC(NC(CC12CC3CC(CC(C3)C1)C2)C(N)=O)c1ccccc1 (configuration not stated)	-17.8%	-20.8%	-2.3	14.1%	15.3%	-18.4%
O=C(Nc1ccc(Cl)cc1)c1ccc(Cl)cc1Cl	-11.8%	10.7%	-2.5	-39.1%	13.7%	-0.15%
CCCCCCC1(C=O)C(=O)NC(=O)N1C (configuration not stated)	10.3%	9.65%	6.45	13.3%	4.1%	-0.35%
CCCCCCCCCCCC(=O)O	-0.85%	0.7%	25.6	-7.45%	10.1%	19.2%
CC1=CC(C)(C)NC(=S)N1c1cccc2c(S(=O)(=O)O)cccc12	5.05%	-20.8%	-11.2	-32.3%	4.55%	6.3%
COC(=O)c1nc(=S)[nH]c(C(=O)OC)c1C(=O)c1ccccc1O	21.9%	11.9%	14.1	3.4%	29.1%	30%
CC(=O)Nc1ccc(S(=O)(=O)NNC(=O)NNS(=O)(=O)c2ccc(NC(C)=O)cc2)cc1	-6.15%	-7.2%	-11.5	2.5%	-7%	-10.4%
CCc1cccc(C(C)(C)C)c1NC(=S)N/C=C(/C#N)C(N)=O	8.2%	-7.45%	16.9	13.7%	-15.9%	11.8%
COC(OC)C1CC=CCCC1C(=O)O (configuration not stated)	17.1%	16.8%	11.7	-0.4%	14.2%	-8.65%
O=c1[nH]cc(CS)c(=O)[nH]1	28.4%	0.85%	-7.95	34%	51%	14.5%
CCOC(=O)C(=N\Nc1ccccc1)/C(C)=N\NC(N)=S	13.2%	-7.45%	-11.7	8.95%	4.5%	1.9%

Structure (SMILES)	growth inhibition [1]	growth inhibition [2]	growth inhibition [3] [%]	growth inhibition [4]	growth inhibition [5]	growth inhibition [6]
CCCCNC(=O)Oc1c(Cl)cc(Cl)c(Cl)c1[N+](=O)[O-]	16.2%	10.1%	17.9	4.4%	-11.1%	21.2%
CCC(=O)COC(C)=O	-3.75%	-22%	-6.05	-2.35%	-3.75%	0.95%
N#CCCC1(CCC#N)CCCCCCCCC(CCC#N)(CCC#N)C(=O)C1=O	-8.7%	-7.2%	-5.15	6.65%	2.4%	14.7%
CC(C)(O)C(C)(O)C#CC(C)(O)C(C)(C)O (configuration not stated)	-2.65%	1.2%	1.3	-15.2%	2.5%	6.75%
COc1ccccc1C1OC2=C(Nc3ccc(Cl)cc3N2)C1=O (configuration not stated)	-6.5%	-17.8%	-17.5	-7%	-23.7%	-2.95%
CNc1cc2oc(=O)cc(C)c2cc1C	19.8%	-12.5%	6.8	3.6%	14.2%	10.4%
COc1ccc(C(=O)CCN(C)C)c2ccccc12	-9.1%	-19.8%	-17.1	9.7%	-20.3%	17.5%
CCC(=O)C(C)C(=O)C(=O)NCCNC(=O)C(=O)C(C)C(=O)CC (configuration not stated)	19.9%	-1.3%	2.75	-16.6%	-8.5%	-25.6%
COc1cc([C@H]2Oc3cc([C@H]4Oc5cc(O)cc(O)c5C(=O)[C@@H]4O)ccc3O[C@@H]2CO)ccc1O	3.15%	0.55%	11.8	-36.4%	15.5%	6.05%
COc1ccc(-c2nc3ccccc3[nH]2)cc1	16.4%	-2.7%	1.7	-4%	-21.5%	-3.1%
CC(=O)Oc1cc(C)ccc1C	-2.7%	-0.5%	-18.2	-55.5%	-21.8%	-0.35%
Cc1ccc(C#N)c2c1CCC2	2.65%	-10.7%	3.05	-50%	-13%	2.6%
O=C1C(=O)c2ccccc2C(O)=C1c1ccc(Br)cc1	8.85%	-9.5%	-2.8	-4.9%	-3.65%	-8.9%
c1csc(-c2cc(-c3ccsc3)c(-c3cccs3)s2)c1	-46.6%	-62.7%	-33.4	-0.1%	-1.4%	-34.3%
Cc1cc(=O)n2cn[nH]c2n1	24.4%	-11.6%	24.1	5.25%	9.25%	25.8%
O=C(NNC(=S)Nc1ccc(S(=O)(=O)N2CCCCC2)cc1)c1ccncc1	5.25%	11.1%	33.5	4.2%	33%	46%
c1ccc(N=C2SC(=NNc3ccccc3)SC2=Nc2ccccc2)cc1	-21.8%	6.25%	-21.9	-29.5%	-8.25%	-4.1%
CCSC(SCC)C(SCC)C(OC(=O)c1ccccc1)C(OC(=O)c1ccccc1)C(COC(=O)c1ccccc1)OC(=O)c1ccccc1 (configuration not stated)	9.3%	-2.35%	-14.4	-5.3%	4.25%	33.3%
CC(C)c1cc(C(C)C)c(Cc2c(C(C)C)cc(C(C)C)cc2C(C)C)c(C(C)C)c1	15%	14.2%	0.3	0.55%	-2%	20.3%
CCCN(CCC)NC(=O)c1ccc(N=NN(C)C)cc1	0.15%	32.8%	8.4	-5.3%	39.9%	21%
C=C1C(=O)O[C@@H]2[C@H]3O[C@]3(C)CCC=C(C)CC[C@@H]12	-2.7%	-7.05%	2.15	9.05%	-11.8%	-6.75%
